Screening data deposited in PubChem by several laboratories.
GDH-TPI counter = GDH-TPI coupling enzyme inhibitors, primary screen, artefact control for M. tuberculosis FBA inhibitor project, biochemical, absorbance, full deck. GDH-TPI coupled enzyme counterscreen, NADH absorbance. inhibition, % at 4.8 µM. 360,000 tested, 1.2% active. AID 588335, 2011; in the data active means inhibition above about 30%;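 further: 0% = DMSO wells and 100% = wells lacking the enzyme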
FBA Mtb inh = Mtb FBA enzyme inhibitors, primary screen, biochemical, fluorescence, strain H37Rv | Fructose-bisphosphate aldolase (Mycobacterium tuberculosis (strain ATCC 25618 / H37Rv)), … | 360,000 tested, 2.3% active | AID 588726, 2011 | inhibition, % at 1 µM | purified M. tuberculosis FBA, fluorescence read-out; in the data active means inhibition above about 27%;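 further: 0% = vehicle and 100% = reference inhibitor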
Target sequence (P9WQA3 whole entry, looked up): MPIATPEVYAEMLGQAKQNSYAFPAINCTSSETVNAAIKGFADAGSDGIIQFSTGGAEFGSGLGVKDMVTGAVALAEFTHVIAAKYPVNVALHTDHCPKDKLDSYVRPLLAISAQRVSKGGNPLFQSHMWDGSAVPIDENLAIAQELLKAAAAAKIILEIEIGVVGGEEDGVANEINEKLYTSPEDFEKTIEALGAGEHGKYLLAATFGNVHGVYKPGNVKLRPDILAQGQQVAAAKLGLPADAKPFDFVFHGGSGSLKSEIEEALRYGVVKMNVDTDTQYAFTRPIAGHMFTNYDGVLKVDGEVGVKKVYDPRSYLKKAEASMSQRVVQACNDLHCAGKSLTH
Anthrax LF prot = Bacillus anthracis LF protease inhibitors, primary screen, biochemical, multiplex microsphere, MLPCN library; Lethal factor (Bacillus anthracis), P15917; multiplex microsphere protease cleavage assay; inhibition, % at 10 µM; 360,000 tested, 0.12% active; AID 588501, 2011; further: plate controls were buffer without enzyme for full effect and enzyme alone for no effect
Autofluor counter = flagged as autofluorescent in microsphere protease counterscreen | compound autofluorescence counterscreen, microsphere flow cytometry; stronger effect = higher value | fluorescence intensity (concentration not given with the values) | 360,000 tested, 3.1% active | AID 624483; in the data active means fluorescence intensity above about 16000; inconclusive means no clear call, values can overlap the other calls
BoNT-F LC inh = BoNT/F light chain protease inhibitors, primary screen, biochemical, flow cytometry, MLPCN library; Botulinum neurotoxin type F light chain protease (Clostridium botulinum); Multiplex microsphere protease cleavage assay; inhibition, % at 10 µM; 360,000 tested, 0.22% active; in the data active means inhibition above about 35%, passing the limit was not always enough; inconclusive means no clear call, values can overlap the other calls; further: plate controls were buffer without enzyme for full effect and enzyme alone for no effect
BoNT A protease = BoNT/A light chain protease inhibitors, primary screen, biochemical, flow cytometry, MLPCN library; Botulinum neurotoxin type A light chain protease (Clostridium botulinum A str. ATCC 3502); multiplex microsphere protease substrate cleavage; inhibition, % at 10 µM; 360,000 tested, 0.17% active; further: plate controls were buffer without enzyme for full effect and enzyme alone for no effect
Active calls of the source: *. Shown are actives, neighbours in structure and some others; about 6.6% of the full set was active somewhere. Unless noted, no stated cut-off is given here; in the data, active means inhibition above about 30%; inconclusive means no clear call, values can overlap the other calls; inactive means below that.

How did O=C(CN1CCC(n2cnc3cc(F)ccc32)CC1)Nc1ccccc1Br do in these assays?
GDH-TPI counter: 7; FBA Mtb inh: 2; Anthrax LF prot: -2; Autofluor counter: 2043; BoNT-F LC inh: -7; BoNT A protease: -2

How did C=C(C)Cn1c2ccc(NC(=O)NCCc3ccccc3)cc2c(=O)n1C do in these assays?
GDH-TPI counter: -4; FBA Mtb inh: 170*; Anthrax LF prot: 2; Autofluor counter: 3822; BoNT-F LC inh: 0; BoNT A protease: 0

What do the screens show for `CCOc1ccc2c(C)c(C(=O)O)oc2c1OCC`?
GDH-TPI counter: 4; FBA Mtb inh: 156*; Anthrax LF prot: 1; Autofluor counter: 3949; BoNT-F LC inh: -14; BoNT A protease: -1

What do the screens show for `CC(O)(c1cccc(F)c1)c1nc(-c2ccoc2)cs1` (stereo not drawn)?
GDH-TPI counter: 9; FBA Mtb inh: -4; Anthrax LF prot: -3; Autofluor counter: 3829; BoNT-F LC inh: 0; BoNT A protease: 0

What do the screens show for `O=S(=O)(c1ccc(Cl)c(F)c1)N1CCC(c2nc(-c3ccncc3)no2)CC1`?
GDH-TPI counter: -2; FBA Mtb inh: -1; Anthrax LF prot: -4; Autofluor counter: 21243*; BoNT-F LC inh: -3; BoNT A protease: -3

How did Nc1ccc2oc(-c3ccccn3)nc2c1 do in these assays?
GDH-TPI counter: 15; FBA Mtb inh: 0; Anthrax LF prot: 2; Autofluor counter: 2380; BoNT-F LC inh: 0; BoNT A protease: 0

How did Cc1ccc(C(C)NC(=S)NCc2ccc(F)cc2)c(C)c1 (stereo not drawn) do in these assays?
GDH-TPI counter: -9; FBA Mtb inh: 3; Anthrax LF prot: -4; Autofluor counter: 5989; BoNT-F LC inh: -5; BoNT A protease: 0

Results for CCc1cc(-c2n[nH]c(C)c2Oc2ccc(C(C)C)cc2)c(O)cc1O ?
GDH-TPI counter: 3; FBA Mtb inh: 2; Anthrax LF prot: -5; Autofluor counter: 22495*; BoNT-F LC inh: -17; BoNT A protease: inconclusive

Results for CCOC(=O)C1=C(c2ccccc2)Nc2ncnn2C1c1ccccn1 (stereo not drawn) ?
GDH-TPI counter: -9; FBA Mtb inh: -10; Anthrax LF prot: -1; Autofluor counter: 3777; BoNT-F LC inh: 8; BoNT A protease: 1

Results for Cc1ccccc1-c1nc(CN2CCCC(C(=O)NCc3cccnc3)C2)c(C)o1 (stereo not drawn) ?
GDH-TPI counter: 8; FBA Mtb inh: -1; Anthrax LF prot: -2; Autofluor counter: 24766*; BoNT-F LC inh: -8; BoNT A protease: inconclusive

Results for COc1ccc(CNC(=O)CSc2nnc(C)c(=O)[nH]2)cc1 ?
GDH-TPI counter: -6; FBA Mtb inh: -7; Anthrax LF prot: 0; Autofluor counter: 4663; BoNT-F LC inh: -4; BoNT A protease: 1

Results for C=CCn1c(=N)c(C(=O)NCCCOC)cc2c(=O)n3cccc(C)c3nc21 ?
GDH-TPI counter: 15; FBA Mtb inh: active; Anthrax LF prot: 3; Autofluor counter: 2506; BoNT-F LC inh: 0; BoNT A protease: 2

What do the screens show for `CCN(CC)C(=O)NCc1c(C)cc(C)cc1C`?
GDH-TPI counter: 6; FBA Mtb inh: 2; Anthrax LF prot: -1; Autofluor counter: 4824; BoNT-F LC inh: 3; BoNT A protease: 0

What do the screens show for `COc1ccc(C(c2nnnn2C(C)C)N2CCN(C(=O)c3ccco3)CC2)cc1` (stereo not drawn)?
GDH-TPI counter: 1; FBA Mtb inh: -1; Anthrax LF prot: -7; Autofluor counter: 2993; BoNT-F LC inh: -3; BoNT A protease: 0

How did CCOc1cccc2sc(=NC(=O)c3ccco3)n(CC(=O)OC)c12 do in these assays?
GDH-TPI counter: 81*; FBA Mtb inh: 9; Anthrax LF prot: -1; Autofluor counter: 3235; BoNT-F LC inh: -1; BoNT A protease: 0

Results for OCCN=c1cc(-c2ccccc2)oc2ccc(Cl)cc12 ?
GDH-TPI counter: 40*; FBA Mtb inh: 2; Anthrax LF prot: 2; Autofluor counter: 2450; BoNT-F LC inh: 2; BoNT A protease: 0

How did COc1ccc(NC(=O)CSc2nnc(-c3cccnc3)o2)cc1 do in these assays?
GDH-TPI counter: 1; FBA Mtb inh: 6; Anthrax LF prot: -1; Autofluor counter: 21010*; BoNT-F LC inh: 9; BoNT A protease: 5

Results for Cc1c(C(=O)C(=O)NCc2cccs2)c2ccccc2n1C ?
GDH-TPI counter: 6; FBA Mtb inh: 0; Anthrax LF prot: -6; Autofluor counter: 4234; BoNT-F LC inh: -2; BoNT A protease: 0

Results for COc1cccc(-c2nc(CS(=O)(=O)CC(=O)NCCc3cc(OC)ccc3OC)c(C)o2)c1 ?
GDH-TPI counter: 3; FBA Mtb inh: 2; Anthrax LF prot: -1; Autofluor counter: 4428; BoNT-F LC inh: 1; BoNT A protease: 1

How did COc1cccc(NC(=O)Cc2nnc(SCCOc3ccccc3)n2C)c1 do in these assays?
GDH-TPI counter: 10; FBA Mtb inh: 2; Anthrax LF prot: -2; Autofluor counter: 3812; BoNT-F LC inh: -8; BoNT A protease: -1

Results for COCCC(=O)N1CCCC(C(=O)c2ccc(C(F)(F)F)cc2)C1 (stereo not drawn) ?
GDH-TPI counter: 6; FBA Mtb inh: 1; Anthrax LF prot: -3; Autofluor counter: 3777; BoNT-F LC inh: 11; BoNT A protease: -3

What do the screens show for `CN(C)CCCNc1nc(N)c([N+](=O)[O-])c(NCc2ccccc2)n1`?
GDH-TPI counter: 41*; FBA Mtb inh: 1; Anthrax LF prot: 10; Autofluor counter: 3184; BoNT-F LC inh: 3; BoNT A protease: -2

How did COc1cc(C(=O)Nc2ccc(NC(=O)c3ccccc3Cl)nc2)cc(OC)c1OC do in these assays?
GDH-TPI counter: 14; FBA Mtb inh: -2; Anthrax LF prot: 1; Autofluor counter: 4706; BoNT-F LC inh: -1; BoNT A protease: 0

How did COc1ccc(CC(=O)NNC(=O)c2ccc(SCc3cc(F)ccc3F)c([N+](=O)[O-])c2)cc1 do in these assays?
GDH-TPI counter: 18; FBA Mtb inh: -1; Anthrax LF prot: -1; Autofluor counter: 22474*; BoNT-F LC inh: 1; BoNT A protease: 0

How did O=C(O)C1CCCCC1C(=O)NCCC(c1ccccc1)c1ccccc1 (stereo not drawn) do in these assays?
GDH-TPI counter: 0; FBA Mtb inh: -1; Anthrax LF prot: -3; Autofluor counter: 10310; BoNT-F LC inh: -1; BoNT A protease: -1

Results for c1ccc(Cn2nnc3c(N4CCc5ccccc5C4)ncnc32)cc1 ?
GDH-TPI counter: 4; FBA Mtb inh: 2; Anthrax LF prot: 1; Autofluor counter: 20729*; BoNT-F LC inh: 8; BoNT A protease: 4

Results for Cc1cc(=O)oc2c(C)c(OCC(=O)NCC3CCC(C(=O)O)CC3)ccc12 (stereo not drawn) ?
GDH-TPI counter: 16; FBA Mtb inh: 10; Anthrax LF prot: -1; Autofluor counter: 5779; BoNT-F LC inh: 6; BoNT A protease: 0

How did O=C(CC(NC(=O)C(F)(F)F)c1ccccc1)Nc1nnc(CCc2ccccc2)s1 (stereo not drawn) do in these assays?
GDH-TPI counter: 13; FBA Mtb inh: 2; Anthrax LF prot: 5; Autofluor counter: 1979; BoNT-F LC inh: -3; BoNT A protease: 0
